Experimental data: PubChem BioAssay (NCI)
The panel holds about 83,000 compounds, 20% with a hit somewhere; the sample as a whole holds those more often.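 Treatment: one concentration, 48 hours, 96-well format. Scoring: percent growth, with anything below 10 considered active.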 Active and inactive are the calls of the source.

test system: NCI-H460 lung; assay: NCI-60 one-dose screen, 48 h (100 = growth as untreated, 0 = no growth, -100 = all killed); details: 10 µM unless noted

SMILES | growth
S=C(Sc1ccc(Cl)cc1)Sc1ccc(Cl)cc1 | 67.1% (inactive)
O=C(O)c1ccc([N+](=O)[O-])cc1S(=O)(=O)O | 105% (inactive)
O=C(O)CC1=CCCCC1 | 106% (inactive)
O=C1C=C[C@H](O)[C@@]2(CO)O[C@@H]12 | 121% (inactive)
NC(=O)NCCO | 104% (inactive)
O=C(O)C1CCCN1C(=O)OCc1ccccc1 (stereo not drawn) | 102% (inactive)
C=CC(C)(C)n1cc(C2=C(O)C(=O)C(c3cn(C(C)(C)C=C)c4ccccc34)=C(O)C2=O)c2ccccc21 | 89.5% (inactive)
COC(=O)c1cccc([N+](=O)[O-])c1 | 108% (inactive)
CCOC(=O)C(=O)CC(=O)c1ccccc1 | -12.5% (active)
O=Cc1ccc(F)cc1 | 93.9% (inactive)
CC1CC2C3CCC4=CC(=O)CCC4(C)C3CCC2(C)C1(O)C(=O)CO (stereo not drawn) | 117% (inactive)
CC(CC(CCC(=O)O)(c1ccccc1)c1ccccc1)N(C)C (stereo not drawn) | 107% (inactive)
Cc1ccc(S(=O)(=O)Oc2ccc3sc4c(CO)ccc(NCCN(C)C)c4c(=O)c3c2)cc1 | -83% [100 µM] (active)
O=C(OCC1CCCO1)c1ccc([N+](=O)[O-])cc1 (stereo not drawn) | 95.5% (inactive)
Nc1c(Br)cc(O)c2c1C(=O)c1ccccc1C2=O | 102% (inactive)
COc1ccc(Br)c2c1C(=O)CC2 | 110% (inactive)
CC(=O)N(C(C)=O)c1ccc(C)cc1 | 107% (inactive)
CC1(C)C2CCC1(C)C1(C2)OCCS1 (stereo not drawn) | 106% (inactive)
O=c1n(CC2CO2)c(=O)n(CC2CO2)n1CC1CO1 (stereo not drawn) | 4.78% (active)

SMILES | growth
S=C=Nc1ccc2ccccc2c1 | 105% (inactive)
O=C(O)c1c[nH]c2ccccc2c1=O | 105% (inactive)
Cc1[nH]n(-c2ccccc2)c(=O)c1C=NC(=S)C(N)=S | 107% (inactive)
CC(=O)N(C)N=Nc1ccc(C)cc1 | 116% (inactive)
COc1ccc2c(Cl)cc(NC(=O)Nc3c(C)cccc3C)nc2c1 | 31.4% (inactive)
O=C(c1ccc(Cl)cc1)N1CCCCC1 | 101% (inactive)
CC(=O)NC(O)C(Cl)Cl (stereo not drawn) | 106% (inactive)
CCC(/C=C\C(C)=O)CC | 100% (inactive)
CCOC(=O)C(COS(C)(=O)=O)(COS(C)(=O)=O)C(=O)OCC | 109% (inactive)
CC(=O)NNC(=S)N/C=C/c1c(C)ccc([N+](=O)[O-])c1[N+](=O)[O-] | 102% (inactive)
CC(=O)N(CCCCCCN(C(C)=O)C(C)=O)C(C)=O | 109% [100 µM] (inactive)
CC(=O)NCNC(C)=O | 113% (inactive)
NNc1ncccn1 | 112% (inactive)
CC12CCC3c4ccc(O)cc4CCC3C1CCC2=O (stereo not drawn) | 105% (inactive)
Nc1cc2ccccc2c(O)c1O | 86.9% (inactive)
S=c1nc(-c2ccccn2)c(-c2ccccn2)n[nH]1 | 112% (inactive)
CC(C)Sc1ncnc2nc[nH]c12 | 99.4% (inactive)
Clc1cccc(Cl)c1C1CSc2ccccc2N=C1c1ccccc1 (stereo not drawn) | 83.1% (inactive)

test system: HOP-92 NSCLC; assay: as above; details: 10 µM unless noted

SMILES | growth
C=CC(C)(C)n1cc(C2=C(O)C(=O)C(c3cn(C(C)(C)C=C)c4ccccc34)=C(O)C2=O)c2ccccc21 | 60.9% (inactive)
S=C=Nc1ccc2ccccc2c1 | 79% (inactive)
CCOC(=O)C(COS(C)(=O)=O)(COS(C)(=O)=O)C(=O)OCC | 86% (inactive)
CC12CCC3c4ccc(O)cc4CCC3C1CCC2=O (stereo not drawn) | 104% (inactive)

test system: NCI-H522 lung; assay: as above; details: 10 µM unless noted

SMILES | growth
S=C(Sc1ccc(Cl)cc1)Sc1ccc(Cl)cc1 | -83% (active)
O=C(O)c1ccc([N+](=O)[O-])cc1S(=O)(=O)O | 101% (inactive)
O=C(O)CC1=CCCCC1 | 101% (inactive)
O=C1C=C[C@H](O)[C@@]2(CO)O[C@@H]12 | -60.6% (active)
NC(=O)NCCO | 95.2% (inactive)
O=C(O)C1CCCN1C(=O)OCc1ccccc1 (stereo not drawn) | 85.6% (inactive)
C=CC(C)(C)n1cc(C2=C(O)C(=O)C(c3cn(C(C)(C)C=C)c4ccccc34)=C(O)C2=O)c2ccccc21 | 98.2% (inactive)
COC(=O)c1cccc([N+](=O)[O-])c1 | 101% (inactive)
CCOC(=O)C(=O)CC(=O)c1ccccc1 | 98.8% (inactive)
O=Cc1ccc(F)cc1 | 97.8% (inactive)
CC1CC2C3CCC4=CC(=O)CCC4(C)C3CCC2(C)C1(O)C(=O)CO (stereo not drawn) | 92.2% (inactive)
CC(CC(CCC(=O)O)(c1ccccc1)c1ccccc1)N(C)C (stereo not drawn) | 105% (inactive)
Cc1ccc(S(=O)(=O)Oc2ccc3sc4c(CO)ccc(NCCN(C)C)c4c(=O)c3c2)cc1 | -74.4% [100 µM] (active)
O=C(OCC1CCCO1)c1ccc([N+](=O)[O-])cc1 (stereo not drawn) | 94.2% (inactive)
Nc1c(Br)cc(O)c2c1C(=O)c1ccccc1C2=O | 54% (inactive)
COc1ccc(Br)c2c1C(=O)CC2 | 43.1% (inactive)
CC(=O)N(C(C)=O)c1ccc(C)cc1 | 113% (inactive)
CC1(C)C2CCC1(C)C1(C2)OCCS1 (stereo not drawn) | 102% (inactive)
O=c1n(CC2CO2)c(=O)n(CC2CO2)n1CC1CO1 (stereo not drawn) | 31.4% (inactive)

SMILES | growth
S=C=Nc1ccc2ccccc2c1 | 97.3% (inactive)
O=C(O)c1c[nH]c2ccccc2c1=O | 93.1% (inactive)
Cc1[nH]n(-c2ccccc2)c(=O)c1C=NC(=S)C(N)=S | 86.2% (inactive)
CC(=O)N(C)N=Nc1ccc(C)cc1 | 92.9% (inactive)
COc1ccc2c(Cl)cc(NC(=O)Nc3c(C)cccc3C)nc2c1 | 78.1% (inactive)
O=C(c1ccc(Cl)cc1)N1CCCCC1 | 93.6% (inactive)
CC(=O)NC(O)C(Cl)Cl (stereo not drawn) | 94% (inactive)
CCC(/C=C\C(C)=O)CC | 106% (inactive)
CCOC(=O)C(COS(C)(=O)=O)(COS(C)(=O)=O)C(=O)OCC | 96% (inactive)
CC(=O)NNC(=S)N/C=C/c1c(C)ccc([N+](=O)[O-])c1[N+](=O)[O-] | 87.8% (inactive)
CC(=O)N(CCCCCCN(C(C)=O)C(C)=O)C(C)=O | 102% [100 µM] (inactive)
CC(=O)NCNC(C)=O | 119% (inactive)
NNc1ncccn1 | 84.6% (inactive)
CC12CCC3c4ccc(O)cc4CCC3C1CCC2=O (stereo not drawn) | 70% (inactive)
Nc1cc2ccccc2c(O)c1O | 45.3% (inactive)
S=c1nc(-c2ccccn2)c(-c2ccccn2)n[nH]1 | 82.7% (inactive)
CC(C)Sc1ncnc2nc[nH]c12 | 109% (inactive)
Clc1cccc(Cl)c1C1CSc2ccccc2N=C1c1ccccc1 (stereo not drawn) | 63.6% (inactive)
